# Source: PubChem BioAssay
# MCF10A rereplic: inducers of DNA re-replication in MCF 10A breast cells. MCF 10A DNA re-replication, Hoechst nuclear intensity, 48 h. Potency, µM (doses to about 46.1 µM), usual class: activators. hit rate 2.9% among 350,000. AID 624296; note: nearly all actives have a fitted effect of over 50% in size
# DT40 TDP1 CPT: growth inhibition of DT40 Tdp1-/-;hTDP1 cells with camptothecin (screen for TDP1 inhibitors); chicken DT40 Tdp1-/-;hTDP1 cells + 20 nM CPT, ATP luminescence, 48 h; Potency, µM (series often up to 46.2 µM), actives largely listed as inhibitors; hit rate 12% among 420,000; AID 686979; note: nearly all actives have a fitted effect of over 55% in size
#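 Chicken DT40 Tdp1-/- cells complemented with human TDP1, 400 cells/well, exposed to compounds plus 20 nM camptothecin for at least 48 h at 37 C; viability read as ATP content by CellTiter-Glo luminescence.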
# BCR signal inh: blocks chronic active B-cell receptor signaling; ABC-DLBCL IkBa-CBG/CBR reporter, luminescence ratio, 4 h; Potency, µM (top dose mostly 46.1 µM), hits mostly inhibitors; hit rate 0.05% among 340,000; active = well fitted inhibition curve with a large enough effect in the signal ratio, with a control signal flat, not every such curve was filed as active; inconclusive = small, poorly fitted or top-dose-only effect, or effect the other way, or a change in a side signal; the % refers to the signal ratio
#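 TMD8 ABC-DLBCL cells carrying doxycycline-inducible green luciferase fused to IkappaBalpha plus unfused red luciferase were exposed to compounds (up to 46 uM) for 4 hrs at 37C. Activity came from the overlap-corrected green/red luminescence ratio.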
# IL1B secr inh: inflammasome signaling inhibition, IL-1 beta readout; THP-1 LPS/ATP IL-1B secretion, AlphaLISA, 16 h; stronger effect = lower value; activity change, % at 57.5 µM; hit rate 4.7% among 360,000; in the data active = activity change below about -50%; inconclusive = mostly about -30% to -49%
#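 THP-1 cells pretreated 1 hr with compounds (up to 57.5 uM final), then stimulated with LPS (250 ng/mL final) plus ATP (1.25 mM final); secreted IL-1B measured by AlphaLISA after 16 hr, decreased signal indicating inhibition.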
# SW480 rerep: inducers of DNA re-replication in SW480 colon cancer cells; SW480 DNA re-replication, Hoechst DNA content imaging, 48 h; Potency, µM (top dose mostly 46.1 µM), usual class: activators; hit rate 1.8% among 340,000; note: nearly all actives have a fitted effect of over 55% in size
#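 Image-based read-out: total Hoechst fluorescence of nuclei (405 nm excitation, 500-530 nm emission), with hits raising the fraction of high-intensity nuclei. SW480 colon cells incubated 48 hr with compounds at 37 C.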
# TDP1 cell noCPT: qHTS for Inhibitors of human tyrosyl-DNA phosphodiesterase 1 (TDP1): qHTS in cells in absence of CPT. DT40 Tdp1-/- hTDP1 cells, no CPT, ATP luminescence, 48 h. Potency, µM (series often up to 46.2 µM), usual class: inhibitors. hit rate 15% among 420,000. AID 686978, 2013; note: nearly all actives have a fitted effect of over 55% in size
#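 Cells were dispensed at 400 per well, compounds added by pin tool, plates incubated ≥48 hr at 37 °C, then CellTiter-Glo added for 30 min at room temperature before luminescence reading. Line: DT40 Tdp1-/- complemented with hTDP1; camptothecin omitted.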
# A number is an active result; n = inactive; u = inconclusive; x = no result shown; ! = not confirmed by another sample; [ ] = remark or other dose. A selection: hits, their analogues and other compounds. The true share with any hit is near 19%. Unless noted, calls come from the whole dose curve; as a rule, active = well fitted curve in the direction sought with a large enough effect; inconclusive = small, poorly fitted or top-dose-only effect, or another doubt; inactive = no such curve, though single readings can be large; an effect the other way counts as inactive or inconclusive.
SMILES,MCF10A rereplic,DT40 TDP1 CPT,BCR signal inh,IL1B secr inh,SW480 rerep,TDP1 cell noCPT
O=[N+]([O-])c1ccc(N2CCCC2)c([N+](=O)[O-])c1,x,n,x,u,x,n
CSc1nc(-c2ccc(F)cc2)cc(=O)[nH]1,n,n,n,n,9.2µM,n
Cn1ccnc1C(=O)c1cccc([N+](=O)[O-])c1,n,n,n,n,n,n
Cc1ccccc1C(=O)Nc1nnc(-c2ccco2)o1,n,21µM,u,n,n,18µM
COc1ccc(C2Nc3ccccc3NC3=C2C(=O)CC(C)(C)C3)cc1 (stereo not drawn),n,n,n,n,n,n
CC(=O)NC(C)c1cc(Cl)c2cccnc2c1O (stereo not drawn),3.3µM,x,n,x,u,x
CC(C)c1ccc(S(=O)(=O)N2CCN(CC(O)CN3CCOCC3)CC2)cc1 (stereo not drawn),n,n,u,n,n,n
OC[C@@H]1[C@@H](c2ccc(Cl)cc2)C(c2ccccc2)=NN1c1ccccc1,2.1µM,u,n,u,23µM,16µM
CC(C)OCCCN1CC(=O)N2C(c3ccccc3)c3[nH]c4ccccc4c3C[C@H]2C1=O (stereo partly drawn),n,u,n,-62,n,u
CC(C)n1cc(CN2CCC(C(=O)Nc3ccc(Oc4ccccc4F)cc3)CC2)cn1,n,u,n,n,u,u
CC(C)Cn1c(O)c(N=NC(=O)c2cccc(S(=O)(=O)N3CCCCC3)c2)c2ccccc21,u,16µM,n,u,u,13µM
CCc1c(CN2CCN(c3ccccc3F)CC2)csc1C,x,u,x,x,x,21µM
O=C(C[C@@H]1C[C@@H]2c3cc(NC(=O)C4CCOCC4)ccc3O[C@@H]2[C@H](CO)O1)NCc1ccccn1,x,n,x,n,x,n
CN(C)CCCNc1cc(C(C)(C)C)nc2c(-c3ccc(Cl)cc3)cnn12,u,13µM,u,-105,u,u
CC(C)S(=O)(=O)c1oc(-c2ccc(F)cc2)nc1S(=O)(=O)c1ccccc1,x,0.73µM,x,x,x,0.46µM
O=C(CSc1nc2ccccc2nc1N1CCCC1)Nc1ccc(Cl)cc1,n,u,u,n,n,26µM
CCOc1ccc(NC(=O)Cn2c(=O)cc(C)c3c(C)nn(C)c32)cc1,x,21µM,x,x,x,8.2µM
O=C(NC(=S)Nc1cccc(NC(=S)NC(=O)c2ccco2)n1)c1ccco1,n,n,u,n,u,5.2µM
COC(=O)c1ccccc1NC(=O)c1ccc(COc2ccc(C)c(C)c2)o1,n,u,n,n,n,13µM
COC(=O)c1ccc(Oc2nc(NC(C)(C)C)nc(N3CCOCC3)n2)cc1,x,x,n,x,x,x
CC(C)CC(NC(=O)OCc1ccccc1)C(=O)NC(Cc1c[nH]c2ccccc12)C(=O)O (stereo not drawn),x,n,x,n,x,n
COc1ccccc1CCNC(C)CCc1ccc(O)cc1 (stereo not drawn),n,u,n,n,n,n
COc1ccccc1CNC(=O)C1CCN(c2ncnc3c2nc2n3CCCCC2)CC1,n,u,n,n,n,23.1µM!
Cc1onc(-c2ccccc2)c1CNC(=O)Nc1ccc(C(F)(F)F)cc1,u,u,n,x,n,16µM
Cc1noc(C)c1NC(=O)N(C)C[C@@H]1Oc2ncc(Br)cc2C(=O)N([C@@H](C)CO)C[C@H]1C,x,n,x,n,x,n
SMILES,MCF10A rereplic,DT40 TDP1 CPT,BCR signal inh,IL1B secr inh,SW480 rerep,TDP1 cell noCPT
Cc1cc(CN(C)C(=O)c2ccc(OC3CCN(CCc4ccccc4)CC3)cc2)on1,n,u,n,n,n,n
CC(C)(C)C(=O)Nc1ccc2nc(SCC(=O)N3CCOCC3)sc2c1,x,n,x,x,x,u
Cc1ccccc1CN1CCC(CNC(=O)C2CCCN(c3ncnc4c3nc3n4CCCCC3)C2)CC1 (stereo not drawn),n,u,n,-85.6,n,u
Cc1ccc(S(=O)(=O)CCc2nnc(N)s2)cc1C,n,n,n,n,n,n
c1csc(-c2nn3c(C4CCCCC4)nnc3s2)c1,n,u,x,u,n,u
COc1ccc(C(=O)N/N=C/c2cccnc2)cc1,n,n,n,n,n,n
O=[N+]([O-])c1ccc(N2CCCCC2)cc1SCCO,n,n,n,n,n,n
CCOc1ccc(-c2nc3c(C#N)c[nH]n3c2NC2CCCCC2)cc1,x,8.2µM,x,x,x,7.3µM
O=C(NCc1ccc(F)cc1)c1ccc(CSCc2cccc(Cl)c2)o1,x,u,n,x,x,21µM
CCOC(=O)C1CCN(C(=O)c2ccc(Cl)c(S(=O)(=O)N3CCOCC3)c2)CC1,13µM,n,n,n,u,u
Oc1[nH]c2ccccc2c1N=Nc1nc2ccccc2s1,n,u,u,n,n,u
COc1cc(C2Nc3ccc4ncccc4c3C3=C2C(=O)CCC3)cc(OC)c1OC (stereo not drawn),n,u,u,n,n,u
Cc1c(C(=O)NCCN2CCOCC2)cnn1-c1nccc(-c2cc3ccccc3o2)n1,x,n,x,x,x,n
CCCCCCN1C[C@@H](O)[C@H](n2cc(C3CC3)nn2)C[C@@H]1c1ccc(C)cc1,x,n,x,n,x,u
O=C(OCCN1C(=O)c2cccc3c(N4CCOCC4)ccc(c23)C1=O)c1ccc(Cl)cc1Cl,u,3.66µM,n,n,5.8µM,4.11µM
O=C(CCCCCCCC(=O)c1ccccc1)c1ccccc1,n,u,n,n,n,n
COc1ccc(C2c3c(n(C)c4ccccc34)C(=O)N2CC(=O)Nc2ccc(F)cc2)cc1 (stereo not drawn),x,n,x,x,x,n
CCOC(=O)C1(C)CCN1C(=O)c1cc2ccccc2s1 (stereo not drawn),x,u,x,n,x,u
CC(=O)Nc1ccccc1OCC(=O)N(Cc1ccccc1)C(C)C,n,16µM,n,n,n,13µM
CC(C)C[C@@H](CN1CCC[C@H]1CN1C(=O)C(=O)NC[C@@H]1Cc1ccc(O)cc1)N1C[C@H](Cc2ccc(O)cc2)N(CCc2ccccc2)C(=O)C1=O,x,n,x,n,x,n
CCN(CC)C(=O)c1c(NC(=O)c2ccccc2F)sc2c1CCC(C(C)(C)C)C2 (stereo not drawn),x,23µM,x,x,x,u
CCOc1ccc(C(=O)OC(C)C(=O)N2CCN(Cc3ccccc3)CC2)cc1 (stereo not drawn),n,16µM,n,n,n,18µM
O=C(Nc1ccc2oc(-c3cccc4c(Br)cccc34)nc2c1)c1cccc(Cl)c1,x,n,x,x,x,u
CC12CCC(O)CC1=CCC1C2CCC2(C)C3=NN=CC3CC12 (stereo not drawn),18.4µM,n,x,n,u,u
O=S(=O)(Nc1nc2ccccc2nc1NCc1ccco1)c1ccc(Cl)cc1,u,u,u,n,n[9.22 µM],u
CCc1nn(CC(=O)NCc2ccc(OC)cc2OC)c(=O)c2cc3c(OC)cccc3n12,x,n,x,x,x,n
CC1(C)CC(=O)C2=C(C1)NC(Nc1nc3ccccc3o1)=NC2c1ccccc1 (stereo not drawn),x,2.8µM,x,x,x,2.8µM
CCOc1ncccc1C(=O)OCCCC(=O)c1ccc(Br)cc1,n,n,n,n,n,u
